Measured values from the supplement of paper PMC6897291.

Assays:
RIVA [1] = assay: growth inhibition by drug plus 177Lu-lilotomab satetraxetan (1 - RLU/untreated control) (fraction); higher = stronger inhibition; conditions: 177Lu-lilotomab satetraxetan 0.5 ug/ml
Summary of the method: (§1)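 A radiolabelled anti-CD37 antibody conjugate (~600 MBq/mg) was applied for 18 h at 0.5 µg/ml to RIVA and 1 µg/ml to U-2932 cells, with untreated cells run alongside. All cells were washed and seeded at 3,000 cells/well onto library-printed plates at 10/100 nM (RIVA) or 10/1,000 nM (U-2932). Growth inhibition was based on RealTime-Glo luminescence compared with untreated no-drug wells. Daily reads began on day 3 after 1 h at 37°C, with each value being 1 − RLU/mean of the 48 such wells on that plate.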

U-2932 [2] = assay: growth inhibition by drug alone (1 - RLU/untreated control) (fraction); higher = stronger inhibition; conditions: 177Lu-lilotomab satetraxetan 0 ug/ml
Summary of the method: as §1

RIVA [3] = assay: as above; conditions: 177Lu-lilotomab satetraxetan 0 ug/ml
Summary of the method: as §1

U-2932 [4] = assay: growth inhibition by drug plus 177Lu-lilotomab satetraxetan (1 - RLU/untreated control) (fraction); higher = stronger inhibition; conditions: 177Lu-lilotomab satetraxetan 1 ug/ml
Summary of the method: as §1

Structure (SMILES)	growth inhibition by drug plus 177Lu-lilotomab satetraxetan (RIVA [1]; 100 nM, time (day): 5)	growth inhibition by drug plus 177Lu-lilotomab satetraxetan (RIVA [1]; 100 nM, time (day): 6)	growth inhibition by drug alone (U-2932 [2]; 10 nM, time (day): 3)	growth inhibition by drug alone (U-2932 [2]; 10 nM, time (day): 4)	growth inhibition by drug alone (U-2932 [2]; 10 nM, time (day): 5)	growth inhibition by drug alone (U-2932 [2]; 10 nM, time (day): 6)	growth inhibition by drug alone (U-2932 [2]; 1000 nM, time (day): 3)	growth inhibition by drug alone (U-2932 [2]; 1000 nM, time (day): 4)	growth inhibition by drug alone (U-2932 [2]; 1000 nM, time (day): 5)	growth inhibition by drug alone (U-2932 [2]; 1000 nM, time (day): 6)	growth inhibition by drug alone (RIVA [3]; 10 nM, time (day): 3)	growth inhibition by drug alone (RIVA [3]; 10 nM, time (day): 4)	growth inhibition by drug alone (RIVA [3]; 10 nM, time (day): 5)	growth inhibition by drug alone (RIVA [3]; 10 nM, time (day): 6)	growth inhibition by drug alone (RIVA [3]; 100 nM, time (day): 3)	growth inhibition by drug alone (RIVA [3]; 100 nM, time (day): 4)	growth inhibition by drug alone (RIVA [3]; 100 nM, time (day): 5)	growth inhibition by drug alone (RIVA [3]; 100 nM, time (day): 6)	growth inhibition by drug plus 177Lu-lilotomab satetraxetan (U-2932 [4]; 10 nM, time (day): 3)	growth inhibition by drug plus 177Lu-lilotomab satetraxetan (U-2932 [4]; 10 nM, time (day): 4)	growth inhibition by drug plus 177Lu-lilotomab satetraxetan (U-2932 [4]; 10 nM, time (day): 5)	growth inhibition by drug plus 177Lu-lilotomab satetraxetan (U-2932 [4]; 10 nM, time (day): 6)	growth inhibition by drug plus 177Lu-lilotomab satetraxetan (U-2932 [4]; 1000 nM, time (day): 3)	growth inhibition by drug plus 177Lu-lilotomab satetraxetan (U-2932 [4]; 1000 nM, time (day): 4)	growth inhibition by drug plus 177Lu-lilotomab satetraxetan (U-2932 [4]; 1000 nM, time (day): 5)	growth inhibition by drug plus 177Lu-lilotomab satetraxetan (U-2932 [4]; 1000 nM, time (day): 6)	growth inhibition by drug plus 177Lu-lilotomab satetraxetan (RIVA [1]; 10 nM, time (day): 3)	growth inhibition by drug plus 177Lu-lilotomab satetraxetan (RIVA [1]; 10 nM, time (day): 4)	growth inhibition by drug plus 177Lu-lilotomab satetraxetan (RIVA [1]; 10 nM, time (day): 5)	growth inhibition by drug plus 177Lu-lilotomab satetraxetan (RIVA [1]; 10 nM, time (day): 6)	growth inhibition by drug plus 177Lu-lilotomab satetraxetan (RIVA [1]; 100 nM, time (day): 3)	growth inhibition by drug plus 177Lu-lilotomab satetraxetan (RIVA [1]; 100 nM, time (day): 4)
COC(=O)c1ccc2c(C(=Nc3ccc(N(C)C(=O)CN4CCN(C)CC4)cc3)c3ccccc3)c(O)[nH]c2c1 [BIBF1120 (Vargatef)]	0.366	0.375																														
CCC[C@H](NC(=O)/C(C#N)=C/c1cccc(Br)n1)c1ccccc1	0.465	0.478	0.109	0.0652	-0.0661	-0.128	0.0251	0.0639	-0.0194	-0.182	-0.0156	-0.0305	-0.179	-0.663	-0.455	-0.31	-0.323	-0.514	0.0639	0.1	0.129	0.098	0.0285	0.0599	0.115	0.183	0.529	0.596	0.601	0.61	0.35	0.448
O=C(O)CCc1ccc(NCc2cccc(Oc3ccccc3)c2)cc1	0.552	0.561	-0.00379	-0.0257	-0.0189	-0.0582	-0.0179	-0.0506	-0.13	-0.129	-0.138	-0.183	-0.212	-0.37	-0.259	-0.306	-0.351	-0.547	-0.0541	0.038	0.0596	0.0671	-0.0069	0.0299	0.0402	0.126	0.476	0.546	0.562	0.557	0.432	0.527
COc1nc(C)cnc1NS(=O)(=O)c1cccnc1-c1ccc(-c2nnco2)cc1 [Zibotentan (ZD4054)]	0.494	0.461	-0.02	-0.0119	-0.0937	-0.23	-0.0348	-0.00699	-0.0784	-0.143	0.00676	-0.0294	-0.0678	-0.248	-0.0338	-0.0394	-0.0583	-0.115	-0.0217	0.0145	0.00284	0.0711	-0.0714	0.0154	-0.0042	-0.0452	0.387	0.514	0.537	0.542	0.388	0.485
Nc1nccc(-c2ccc3noc(-c4ccc(Cl)cc4)c3c2)n1 [PIM-1 Inhibitor 2]	0.524	0.507	0.154	0.0795	7.17e-05	-0.0865	0.121	0.133	0.0739	0.0111	0.115	0.126	0.0578	-0.0926	0.116	0.161	0.123	0.0468	0.0725	0.102	0.129	0.208	0.106	0.208	0.188	0.253	0.465	0.59	0.607	0.604	0.451	0.536
CC(C)n1nc(-c2ccc3oc(N)nc3c2)c2c(N)ncnc21	0.835	0.833	0.366	0.275	0.188	0.215	0.912	0.912	0.917	0.929	0.258	0.176	0.117	-0.0267	0.716	0.708	0.699	0.63	0.352	0.294	0.31	0.355	0.908	0.905	0.918	0.937	0.595	0.576	0.586	0.587	0.816	0.84
C[C@@H](N)[C@H]1CC[C@H](C(=O)Nc2ccncc2)CC1	0.463	0.469	-0.00242	-0.0313	-0.0598	-0.119	-0.0269	-0.0273	-0.115	-0.0522	-0.062	-0.109	-0.134	-0.231	-0.413	-0.366	-0.399	-0.522	-0.0365	0.0334	0.0633	0.082	-0.014	0.0434	0.0766	0.194	0.59	0.588	0.605	0.619	0.339	0.452
CC(=O)O[C@H]1C(=O)[C@@]2(C)[C@H]([C@H](OC(=O)c3ccccc3)[C@]3(O)C[C@H](OC(=O)[C@H](O)[C@@H](NC(=O)c4ccccc4)c4ccccc4)C(C)=C1C3(C)C)[C@]1(OC(C)=O)CO[C@@H]1C[C@@H]2O [Paclitaxel (Taxol)]	0.984	0.986	0.806	0.808	0.794	0.778	0.955	0.969	0.977	0.983	0.943	0.957	0.965	0.967	0.949	0.962	0.969	0.972	0.818	0.846	0.866	0.883	0.955	0.97	0.979	0.986	0.961	0.977	0.983	0.986	0.968	0.979
Cc1ccc(NC(=O)c2ccc(CN3CC[C@H](N(C)C)C3)c(C(F)(F)F)c2)cc1Nc1nccc(-c2cncnc2)n1 [Bafetinib (INNO-406)]	0.513	0.535	0.0934	0.0624	-0.0124	0.0553	0.0275	-0.0147	-0.073	0.062	0.236	0.204	0.191	0.188	-0.279	-0.213	-0.225	-0.275	0.0136	0.0566	0.138	0.239	0.00697	0.00776	0.0531	0.226	0.594	0.623	0.652	0.658	0.392	0.503
CN1CCN(c2nc(C3=C(c4c[nH]c5ccccc45)C(=O)NC3=O)c3ccccc3n2)CC1 [Sotrastaurin (AEB071)]	0.607	0.591	0.186	0.158	0.0846	0.122	0.463	0.616	0.696	0.756	0.214	0.132	0.0773	-0.121	0.163	0.124	0.0507	-0.0643	0.109	0.131	0.175	0.293	0.572	0.709	0.75	0.788	0.535	0.604	0.626	0.628	0.584	0.609
Cc1cnc(NC(=O)Nc2cc(Br)c(C)cc2OC[C@@H]2CNCCO2)cn1	0.235	0.246	0.0563	0.0329	0.0344	0.113	0.227	0.217	0.207	0.233	-0.0313	-0.0243	-0.0759	-0.161	0.0523	0.0207	-0.0517	-0.0919	-0.00545	0.00557	0.0372	0.164	0.245	0.335	0.376	0.486	0.47	0.531	0.56	0.57	0.176	0.216
COc1cc2ncnc(Nc3ccc(F)c(Cl)c3)c2cc1NC(=O)/C=C/CN1CCCCC1	0.387	0.392	-0.101	-0.0931	-0.078	0.0128	-0.222	-0.156	-0.164	-0.0283	-0.299	-0.339	-0.376	-0.409	-0.261	-0.3	-0.331	-0.346	-0.0733	-0.0275	0.0218	0.0574	-0.26	-0.16	-0.0838	0.0995	0.446	0.525	0.55	0.538	0.262	0.366
COc1ncc(-c2ccc3nccc(-c4ccnnc4)c3c2)cc1NS(=O)(=O)c1ccc(F)cc1F	0.97	0.975	0.726	0.786	0.81	0.821	0.87	0.935	0.961	0.972	0.856	0.892	0.918	0.933	0.898	0.925	0.943	0.953	0.744	0.769	0.769	0.768	0.908	0.958	0.976	0.982	0.897	0.937	0.952	0.961	0.937	0.963
C=CC(=O)N1CCC[C@@H](n2nc(-c3ccc(Oc4ccccc4)cc3)c3c(N)ncnc32)C1	0.919	0.934	0.341	0.519	0.583	0.634	0.502	0.623	0.729	0.832	0.676	0.716	0.705	0.642	0.897	0.908	0.915	0.923	0.46	0.56	0.568	0.6	0.639	0.723	0.791	0.845	0.764	0.828	0.848	0.853	0.872	0.9
